GCN5L2 inh: GCN5L2 (KAT2A) acetyltransferase inhibition; Q92830; GCN5L2 HAT assay, ThioGlo1 CoA-SH fluorescence; Potency, µM (doses to about 58.9 µM), inactives show at the top dose activity change, negative = inhibition, hits mostly inhibitors; hit rate 0.21% among 390,000; AID 504327; further: on the % scale 0 is the no-effect control and ±100 the full control effect
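Free CoA generated was detected with ThioGlo1 (50uM) fluorescence at Ex340nm/Em540nm, read immediately and after 20 min at room temperature. Enzyme, 20 nM in HEPES pH 7.5 buffer, saw compounds 15 min before adding 75uM H3(1-25) peptide and 70uM acetyl-CoA.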
PLK1 PBD inh: PLK1 (human) polo-box domain binding inhibition; P53350; Plk1 PBD binding of FITC phosphopeptide, fluorescence polarization; Potency, µM, for inactives: max response, negative = inhibition, usual class: inhibitors; hit rate 2.8% among 360,000; AID 720504; further: series mostly up to about 57 µM; on the % scale 0 is the no-effect control and ±100 the full control effect; nearly all actives have a fitted effect of over 65% in size
USP1 inh: USP1/UAF1 (human) deubiquitinase inhibition | Potency, µM (titrated, usually from 57.1 µM), without a hit: at the highest dose activity change, negative = inhibition, actives largely listed as inhibitors | hit rate 0.23% among 390,000 | recombinant USP1/UAF1, Ub-Rhodamine cleavage fluorescence; further: on the % scale 0 is the no-effect control and ±100 the full control effect; nearly all actives have a fitted effect of over 60% in size
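1 nM enzyme complex + cpd, 15 min RT; start with Ub-Rho 150nM final; kinetic fluorescence ex 480/em 540, 6 reads q60 s. Buffer 50mM HEPES pH 7.8, 0.5mM EDTA, 0.1 mg/ml BSA, 1mM TCEP, 0.01% Tween-20.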
VDR inh: blocks the human vitamin D receptor. VDR-SRC2-3 peptide fluorescence polarization, 2 h. AID 504847. P11473. hit rate 0.93% among 400,000. Potency, µM, for inactives: max response, negative = inhibition, most hits filed as inhibitors; further: on the % scale 0 is the no-effect control and ±100 the full control effect
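Measured by FP: displacement of SRC2-3 coactivator peptide from VDR by library compounds, following a two-hour ambient incubation.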
TSG101-PTAP inh: blocks PTAP/TSG101 interaction to inhibit HIV-1 budding; Q99816; 340,000 tested, under 10 active; Fluorescence polarization, FITC-PTAP peptide / Tsg101 binding; AID 493005; Potency, µM (titrated, usually from 115 µM), for the others: at the top dose activity change, negative = inhibition, most hits filed as inhibitors; active means well fitted inhibition curve with a large enough effect in the main read-out, with a control signal flat, not every such curve was filed as active; inconclusive means small, poorly fitted or top-dose-only effect, or effect the other way, or a change in a side signal; inactive means no such curve, though single readings can be large or run the other way; further: % of control where 0% means no effect
Target sequence (Q99816 whole entry, looked up): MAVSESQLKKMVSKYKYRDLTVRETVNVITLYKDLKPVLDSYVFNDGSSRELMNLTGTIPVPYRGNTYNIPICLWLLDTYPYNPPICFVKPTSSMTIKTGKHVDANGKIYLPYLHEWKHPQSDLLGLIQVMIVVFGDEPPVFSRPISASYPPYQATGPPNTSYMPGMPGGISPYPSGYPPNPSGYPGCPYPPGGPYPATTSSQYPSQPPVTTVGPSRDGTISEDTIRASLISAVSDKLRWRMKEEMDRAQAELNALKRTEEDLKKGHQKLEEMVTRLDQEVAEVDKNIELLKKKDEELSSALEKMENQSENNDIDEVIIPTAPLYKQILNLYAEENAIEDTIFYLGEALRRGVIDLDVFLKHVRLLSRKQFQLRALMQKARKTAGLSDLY
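Fluorescence anisotropy tracks displacement of a FITC-tagged PTAP peptide (50 nM) from the Tsg101 binding domain (10 uM), following a 20 min room-temperature incubation at pH 7.5.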
Starred values were filed as active, the others as inactive; ? = inconclusive; nt = no result shown; [ ] = remark or other dose. An excerpt weighted towards active compounds, which were near 3% of everything screened. Unless noted, the call rests on the fitted dose curve; in most records, active means well fitted curve in the direction sought with a large enough effect; inconclusive means small, poorly fitted or top-dose-only effect, or another doubt; inactive means no such curve, though single readings can be large; an effect the other way counts as inactive or inconclusive. Potency means the concentration at half of the fitted maximal effect.

SMILES | GCN5L2 inh | PLK1 PBD inh | USP1 inh | VDR inh | TSG101-PTAP inh
COC(=O)C1=NN(C(=O)c2ccc(Cl)cc2)C(O)(c2ccccc2)C1 (stereo unspecified) | 1.41µM* | -11.2% | ? | -3.3% | -8.4%
O=C(Cc1cccc2ccccc12)Nc1ccc(O)cc1C(=O)O | -5.9% | 26.7µM* | -10.4% | ? | 0.7%
CC(C)c1nn2c(=O)cc(COc3cccc(NC(=O)c4ccco4)c3)nc2s1 | 1.3% | 23.8µM* | -20.7% | -32.5% | 0.9%
O=c1c2cn[nH]c2nc(SCc2ccccc2F)n1-c1ccc(Br)cc1 | -6.3% | 2.4% | -22.9% | 13.6% | 0.0%
CC(C)C(=O)NC(NC1CCS(=O)(=O)C1)C(Cl)(Cl)Cl (stereo unspecified) | 0.0% | -0.7% | 6.3% | -9.1% | 2.5%
Cc1cccnc1NCc1ccc(O)c2ncccc12 | -2.7% | 18.9µM* | -7.6% | -22.5% | 0.3%
CCOc1ccc(C2NC(=O)C(C#N)=C(S)N2c2cccc(C)c2)cc1OC (stereo unspecified) | 3.0% | -16.9% | -10.5% | 79.4µM* | -5.4%
CC1(C(=O)NCCC(F)(F)F)Cc2c(-c3cccc(C(F)(F)F)c3)ccnc2O1 (stereo unspecified) | nt | -11.4% | nt | nt | nt
CN(Cc1cc2ccccc2[nH]c1=O)C(=O)c1cccs1 | 1.9% | -13.7% | -4.5% | -8.4% | -3.9%
COC(=O)c1ccc(NC(=O)CN2C(=O)CSC2=O)cc1 | -2.3% | -10.2% | -1.6% | 1.3% | -7.4%
c1ccc(-c2cc(-c3ccccc3)on2)cc1 | -4.1% | 13.4µM* | -28.2% | ? | -8.1%
Cc1cc(=O)c(C(=O)Nc2cccc(C(=O)NC3CC3)c2)nn1-c1ccccc1Cl | -3.2% | -10.1% | 4.1% | 16.2% | -5.9%
O=C(NCc1ccccc1)c1ccc(CS(=O)Cc2cccc(Cl)c2)o1 (stereo unspecified) | nt | -2.3% | -26.4% | nt | nt
CN(CC(=O)Nc1ccc(N2CCOCC2)cc1)C(=O)CSc1ccccc1F | -4.0% | ? | -22.5% | -1.6% | -10.5%
N/C(=N\OC(=O)c1ccc2c(c1)OCO2)c1cccc(Br)c1 | -5.9% | -5.5% | -22.3% | -9.0% | -2.4%
O=C(Nc1cc(Br)ccc1O)C1CC(c2ccccc2Cl)=NO1 (stereo unspecified) | ? | 6.2% | -21.9% | 1.4% | 0.3%
Cc1cccc(C=Nc2ccc3c4c(cccc24)CC3)c1O | 20µM* | -4.4% | -10.0% | 2.4% | 0.5%
CN=c1sc(C(=O)Nc2ccccc2)c(C)n1C | -6.1% | -5.7% | -18.1% | -3.9% | -1.5%
C=CCc1ccccc1OCCSc1nc(-c2cccs2)nc2cc(=O)[nH]n12 | -11.6% | nt | -23.6% | 12.3% | nt
CCOC(=O)c1c(/N=C/N(C)C)sc(C)c1C | -17.9% | -10.9% | -20.3% | -8.9% | -2.7%
COCCn1c(SCc2cc(=O)n3ccsc3n2)nnc1-c1ccncc1 | -1.4% | 23.8µM* | -20.9% | 6.2% | -3.0%
CCc1c(C)nc2nc(-c3ccccc3)nn2c1NCc1ccc(C)cc1 | -6.2% | nt | -16.1% | -1.9% | nt
CC1=CC(=O)C=C(C)C1=NOC(=O)/C=C\c1ccccc1 | -4.3% | 1.34µM* | -3.2% | 2.4% | -3.8%
O=C1C(=Cc2ccc(Br)o2)C(=O)c2ccccc21 | ? | 2.67µM* | -18.0% | 1.2% | -3.0%
CS(=O)(=O)N(CC(=O)N1CCN(c2ccccc2)CC1)C1CCCCC1 | -19.9% | 26.7µM* | -17.9% | ? | -2.9%
SMILES | GCN5L2 inh | PLK1 PBD inh | USP1 inh | VDR inh | TSG101-PTAP inh
CCCn1c(=S)[nH]c2cc(Cl)ccc21 | ? | 15µM* | -20.2% | ? | -1.0%
CCCCN1C(=O)/C(=C2/Sc3ccccc3N2C)S/C1=N\c1ncn[nH]1 | 34.4% | 4.7% | ? | -10.7% | 33.9%
Cn1c(C(=O)NC2CCCC2)cc2c(=O)n(C)c3ccccc3c21 | -4.7% | 29.9µM* | -11.2% | ? | -1.3%
Cc1ccc(C2(C)NC(=O)N(CC(=O)NNC(=O)c3ccccc3)C2=O)cc1 (stereo unspecified) | -1.0% | -4.8% | -16.4% | -9.3% | 1.6%
COC(=O)c1c(NC(=O)/C=C/C(=O)O)sc(C)c1-c1ccc(C(C)C)cc1 | 0.0% | 37.7µM* | -20.4% | 25.1µM* | -2.5%
Cc1ccc2[nH]c(=O)c(CN(C)C(=O)c3cccs3)cc2c1 | 1.2% | 29.9µM* | -19.4% | -12.5% | -5.5%
O=C(NCc1cccnc1)C1CCN(Cc2cc3ccccc3n2Cc2cccc(Cl)c2)CC1 | -9.4% | nt | ? | 0.9% | nt
Cc1cc(NC(=O)c2ccco2)cc(-c2nc3cc(Cl)ccc3o2)c1O | -2.6% | nt | -21.1% | 0.4% | nt
COc1ccc(CNc2cccc3[nH]c(C(F)(F)F)nc23)cc1 | -17.4% | -12.3% | -22.1% | 12.5% | -0.6%
Cc1nn(-c2ccc3nncn3n2)c(C)c1CCC(=O)Nc1ccc(OC(F)(F)F)cc1 | 0.4% | nt | -1.1% | -1.2% | nt
O=C(NC(=S)Nc1ccc(NC(=O)c2cccs2)cc1)c1ccco1 | -1.5% | 18.9µM* | -9.6% | ? | -1.0%
CC1CCN(S(=O)(=O)c2cccc(-c3nnc(-c4cccnc4)o3)c2)CC1 | 0.3% | 15µM* | -22.4% | ? | -1.4%
CCOC(=O)c1ccc(NC(=O)CSc2c(C(C)C)cnc3c2c(=O)n(C)c(=O)n3C)cc1 | -4.5% | nt | -9.1% | 6.3% | nt
CCn1c(=O)cc(OCC(=O)N2CCCC2)c2ccccc21 | -2.6% | 26.7µM* | -5.0% | -10.7% | -4.7%
CCCn1c(=N)c(C(=O)NC2CCCCC2)cc2c(=O)n3cc(C)ccc3nc21 | -0.8% | nt | -23.8% | -14.8% | nt
CCCCn1c(NC(=O)CC)c(C#N)c2nc3ccccc3nc21 | -1.5% | -5.8% | -20.0% | -5.1% | -9.5%
O=[N+]([O-])c1ccc2[nH]c(=S)sc2c1 | nt | 0.0% | -12.2% | ? | -0.1%
CC(OC(=O)C1CC2CCCC(C1)C2=O)C(=O)Nc1cccc([N+](=O)[O-])c1 (stereo unspecified) | -11.1% | -8.2% | -18.1% | -5.2% | -2.2%
O=C(Cc1c(Cl)cccc1Cl)N1CCN(S(=O)(=O)c2cccs2)CC1 | 0.9% | 9.0% | -6.0% | -6.4% | 0.5%
CCOC(=O)c1c(NC(=O)/C=C/C(=O)O)sc(C)c1-c1ccc(F)cc1 | -0.8% | -14.4% | -9.8% | 22.4µM* | 3.6%
CC1=C/C(=C\c2ccc(Br)o2)C(=O)O1 | -0.8% | 18.9µM* | 27.5% | 2.5% | -3.7%
N=c1oc2c3c4c(cc2cc1C(=O)Nc1ccccc1)CCCN4CCC3 | -0.8% | 3.36µM* | 10µM* | -12.4% | ?
Cc1ccc(/C=C2\SC(=S)N(C(Cc3ccccc3)C(=O)O)C2=O)cc1 (stereo unspecified) | 12.3% | ? | ? | 50.1µM* | -3.6%
Cc1ccccc1SCC(=O)NCC1(N2CCCCC2)CCCCC1 | nt | -22.4% | -23.0% | nt | nt
CC(=O)n1c(=O)c2ccccc2c(=O)n1-c1ccccc1 | 16.3% | 13.4µM* | -19.1% | ? | -0.4%

Assay outcomes (PubChem)
